Data reported in PubChem BioAssay (NCATS).
Results filed as inconclusive are left out. Calls of active or inactive are those of the source. Unless noted, calls come from the whole dose curve; as a rule, active = well fitted curve in either direction with a large enough effect (not every such curve was filed as active); inconclusive = small, poorly fitted or top-dose-only effect, or another doubt; inactive = flat fitted curve, though single readings scatter.

Legend:
[1] = AP1 Signaling Pathway (AID 357); conditions: ME-180 AP-1-bla reporter, EGF-induced, beta-lactamase ratio, 5 h; at 17.2 µM (top of the series) unless noted;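 note: ME-180 reporter cells stimulated with EGF at its EC50 level; % is set by controls: 0 for no effect and ±100 for the full control effect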
How it was run: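 A ratiometric CCF4 readout (405 nm excitation; 460 and 530 nm emission) quantified AP-1-driven beta-lactamase in ME-180 cells after 5 h with compound and EC50 EGF; AC50 values were derived for activators and inhibitors.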

[2] = NFAT Signaling Pathway (AID 444); conditions: Jurkat NFAT-bla M1, carbachol, beta-lactamase ratio, 5 h; at 17.2 µM (top of the series) unless noted;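 note: carbachol stimulus at about its EC50 of 1 µM final; % is set by controls: 0 for no effect and ±100 for the full control effect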
How it was run: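 Jurkat cells carrying an NFAT-driven β-lactamase reporter and co-transfected muscarinic M1 receptor were treated with compound plus carbachol (1 uM final, an EC50 level) for 5 h at 37 °C. CCF4 loading followed for 1 h at RT; 460/530 nm ratio gave %activity.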

[3] = Stat Signaling Pathway (AID 446); conditions: ME-180 (cervical carcinoma) SIE beta-lactamase reporter, IL-6 stimulated, 5 h; at 17.2 µM (top of the series) unless noted;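 note: ME-180 cervical cancer cells given 40 pM IL-6 alongside compound; SIE-controlled beta-lactamase reporter measured as 460/530 nm FRET emission ratio; % is set by controls: 0 for no effect and ±100 for the full control effect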
How it was run: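 Compound effects on IL-6-induced STAT reporter activity were measured in ME-180 cells. After overnight culture, cells were co-treated with 40 pM IL-6 for 5 hrs before beta-lactamase substrate loading at room temperature.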

[4] = molecular target: Glucocorticoid receptor (Homo sapiens) (UniProt P04150); assay: GR-GFP Redistribution (AID 450;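 active = compounds whose dose series gives a full or clear partial fitted curve of increased nuclear translocation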; note: potency is the fitted concentration of half-maximal effect)
[5] = molecular target: Glucocorticoid receptor (Homo sapiens) (UniProt P04150); assay: GR-EFC Redistribution (AID 451; calls by dose curve; note: potency is the fitted concentration of half-maximal effect); conditions: CHO-K1 GR-EFC translocation, beta-gal luminescence, 2 h
How it was run: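 CHO-K1 cells stably expressing nuclear-localized β-gal enzyme acceptor and GR fused C-terminally to the enzyme donor fragment; ligand-driven nuclear translocation restores β-gal by complementation. Compounds titrated up to 46 uM final, 2 h at 37 °C; luminescence read.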

[6] = molecular target: 3',5'-cyclic-AMP phosphodiesterase 4B (Homo sapiens) (UniProt Q07343); assay: qHTS Assay for Inhibitors of PDE-IV (AID 607; active = well fitted activation curve with a large enough effect in the main read-out, with a control signal flat, not every such curve was filed as active; note: % of control where 0% means no effect)
How it was run: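 ACTOne HEK293 cells carry a modified cAMP-gated CNG channel and express endogenous PDE4; plated 1000 cells/well, compounds up to 22.9 uM final. Membrane-potential dye fluorescence (ex 535/em 590) was read; parental cells received 10 uM forskolin + 100 uM RO 20-1724.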

[7] = molecular target: Guanine nucleotide-binding protein G(i) subunit alpha-1 (Homo sapiens) (UniProt P63096); assay: qHTS Assay for Inhibitors of RGS12 GoLoco Motif Activity (Green Fluorophore) (AID 879; active = well fitted curve in the direction sought with a large enough effect; an effect the other way counts as inactive or inconclusive;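 note: 0% = labeled peptide with Gαi1 and full inhibition = labeled peptide alone without protein; negative values mean loss of peptide binding seen as reduced polarization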)
How it was run: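 A drop in FITC polarization marked displacement of the FITC-tagged RGS12 GoLoco peptide (10 nM) from Gαi1 (50 nM). Compounds were incubated 10 min at room temperature in Tris pH 7.5 buffer containing 150 mM NaCl, 0.1 mM GDP and 0.05% NP40; unlabeled peptide titration served as control.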

[8] = qHTS Assay for Identification of Small Molecule Antagonists for NFkB Signaling Pathway (AID 895; active = well fitted inhibition curve with a large enough effect in the signal ratio, with a control signal flat, not every such curve was filed as active; the % refers to the signal ratio; note: % is set by controls: 0 for no effect and ±100 for the full control effect)
How it was run: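 NFkB-bla ME-180 cervical carcinoma cells with beta-lactamase reporter under NFkB response element; compounds added, then TNF alpha at 10 pM final (EC50), 5 h at 37 C. LiveBLAzer substrate 2 h, room temperature; emission 460/530 nm at 405 nm excitation.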

[9] = qHTS Assay for Identification of Small Molecule Agonists for Thrombopoietin (TPO) Signaling Pathway (AID 917; active = well fitted curve in the direction sought with a large enough effect; an effect the other way counts as inactive or inconclusive; note: % is set by controls: 0 for no effect and ±100 for the full control effect)
How it was run: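 Cell-based luciferase reporter screen. Mouse Ba/F3 line stably expressing human TPO receptor; IL-3 removed overnight before plating. Co-treatment with compound and EC50 TPO (26 pM), 24 hrs at 37 C, then luminescence.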

[10] = molecular target: Muscarinic acetylcholine receptor M1 (Rattus norvegicus) (UniProt P08482); assay: qHTS Assay for Antagonists of Acetylcholine Muscarinic M1 Receptor: Kinetic Measurement of Intracellular Calcium Response (AID 943; active = well fitted curve in the direction sought with a large enough effect; an effect the other way counts as inactive or inconclusive;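 note: Fluo-4 calcium signal as peak divided by basal fluorescence over 4 min; nearly all actives have a fitted effect of over 75% in size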)
How it was run: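 Antagonism is measured as inhibition of the carbachol-evoked calcium rise in CHO cells transfected with rat M1. Cells are dye-loaded, exposed to compound for 10 min, then stimulated with 100 nM carbachol (EC80).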

[11] = molecular target: Pyruvate kinase (Leishmania mexicana) (UniProt Q27686); assay: qHTS Validation Assay for Inhibitors of Leishmania Mexicana Pyruvate Kinase (AID 945; active = well fitted curve in the direction sought with a large enough effect; an effect the other way counts as inactive or inconclusive;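 note: 0% = DMSO only neutral control wells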)
How it was run: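 Purified LmPYK (E451W mutant, 0.2 nM) was incubated 1 h at room temperature with 0.5 mM PEP and 0.1 mM ADP in 50 mM imidazole pH 7.2, 50 mM KCl, 7 mM MgCl2; ATP formed was read by PKLight luminescence, normalized to DMSO wells.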

[12] = molecular target: Pyruvate kinase PKM (Homo sapiens) (UniProt P14618); assay: qHTS Assay for Activators of Human Muscle Pyruvate Kinase (AID 954; active = well fitted curve in the direction sought with a large enough effect, not every such curve was filed as active;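 note: 0% = uninhibited enzyme and -100% = no enzyme or full thiadiazolimine inhibition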)
How it was run: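 A coupled luminescent readout tracked ATP made from ADP by purified PKM2. Final conditions included 0.1 nM enzyme, PEP and ADP at 0.5 and 0.1 mM, pH 7.2 imidazole buffer with BSA, and a one-hour room-temperature reaction.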

[13] = molecular target: Alpha-galactosidase A (Homo sapiens) (UniProt P06280); assay: Counterscreen for Glucocerebrosidase Inhibitors: qHTS Assay for Human alpha-Galactosidase at pH 4.5 (AID 992; active = well fitted curve in the direction sought with a large enough effect; an effect the other way counts as inactive or inconclusive; note: 0% is about no effect)
How it was run: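 Citrate buffer pH 4.5, Tween-20 0.005%. Enzyme 2 nM, substrate 80 uM, 20 min RT. Stop pH 10. Fluorescence Ex 365/Em 440. AC50 by Hill fit.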

[14] = molecular target: alpha-glucosidase (Oryza sativa, rice) (UniProt Q653V4); assay: Counterscreen for Glucocerebrosidase Inhibitors: qHTS Assay for Rice alpha-Glucosidase at pH 5.0 (AID 997; active = well fitted curve in the direction sought with a large enough effect; an effect the other way counts as inactive or inconclusive;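 note: 0% = full activity with enzyme and -100% = basal without enzyme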)
How it was run: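 Endpoint fluorogenic assay at pH 5.0: compounds (0.7 nM to 77 uM) titrated against 4 nM rice enzyme and 400 uM 4-MU-alpha-glucoside for 20 min at room temperature; NaOH/glycine stop, read ex 365/em 440 nm, Hill-fitted AC50.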

Glucocorticoid receptor (Homo sapiens), sequence (P04150 whole entry, looked up, the tested form may be a part): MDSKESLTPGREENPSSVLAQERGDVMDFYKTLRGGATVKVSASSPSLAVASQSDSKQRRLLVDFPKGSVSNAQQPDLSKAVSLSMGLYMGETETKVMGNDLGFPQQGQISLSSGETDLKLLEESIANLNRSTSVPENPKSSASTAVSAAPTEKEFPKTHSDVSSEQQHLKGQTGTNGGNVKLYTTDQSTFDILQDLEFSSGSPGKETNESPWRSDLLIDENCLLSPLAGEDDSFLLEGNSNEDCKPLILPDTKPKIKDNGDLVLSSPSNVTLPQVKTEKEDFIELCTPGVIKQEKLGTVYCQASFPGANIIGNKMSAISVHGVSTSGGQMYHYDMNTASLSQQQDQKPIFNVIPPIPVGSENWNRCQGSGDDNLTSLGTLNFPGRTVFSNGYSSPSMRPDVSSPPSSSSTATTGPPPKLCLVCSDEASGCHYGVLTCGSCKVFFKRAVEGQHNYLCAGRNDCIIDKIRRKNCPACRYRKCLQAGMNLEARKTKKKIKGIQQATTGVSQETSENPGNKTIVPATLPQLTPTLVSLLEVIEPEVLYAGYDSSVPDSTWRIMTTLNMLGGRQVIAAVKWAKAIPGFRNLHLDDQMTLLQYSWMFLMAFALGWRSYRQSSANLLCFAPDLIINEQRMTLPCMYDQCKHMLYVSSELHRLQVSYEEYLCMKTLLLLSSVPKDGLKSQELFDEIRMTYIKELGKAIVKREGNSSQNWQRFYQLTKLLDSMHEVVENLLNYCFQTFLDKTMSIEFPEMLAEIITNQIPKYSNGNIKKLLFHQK
Alpha-galactosidase A (Homo sapiens), sequence (P06280 whole entry, looked up): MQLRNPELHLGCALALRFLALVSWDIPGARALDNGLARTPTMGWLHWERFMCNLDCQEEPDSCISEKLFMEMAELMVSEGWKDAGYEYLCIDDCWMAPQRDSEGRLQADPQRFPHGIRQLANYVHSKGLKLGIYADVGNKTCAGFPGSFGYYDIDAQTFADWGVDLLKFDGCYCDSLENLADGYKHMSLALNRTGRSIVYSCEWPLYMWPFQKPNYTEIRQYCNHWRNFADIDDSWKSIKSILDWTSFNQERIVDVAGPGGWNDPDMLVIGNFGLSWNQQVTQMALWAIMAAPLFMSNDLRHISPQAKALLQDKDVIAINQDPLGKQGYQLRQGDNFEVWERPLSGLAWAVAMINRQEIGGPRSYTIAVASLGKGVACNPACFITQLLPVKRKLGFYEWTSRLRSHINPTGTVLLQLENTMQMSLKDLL
Pyruvate kinase (Leishmania mexicana), sequence (Q27686 2-499 E452W): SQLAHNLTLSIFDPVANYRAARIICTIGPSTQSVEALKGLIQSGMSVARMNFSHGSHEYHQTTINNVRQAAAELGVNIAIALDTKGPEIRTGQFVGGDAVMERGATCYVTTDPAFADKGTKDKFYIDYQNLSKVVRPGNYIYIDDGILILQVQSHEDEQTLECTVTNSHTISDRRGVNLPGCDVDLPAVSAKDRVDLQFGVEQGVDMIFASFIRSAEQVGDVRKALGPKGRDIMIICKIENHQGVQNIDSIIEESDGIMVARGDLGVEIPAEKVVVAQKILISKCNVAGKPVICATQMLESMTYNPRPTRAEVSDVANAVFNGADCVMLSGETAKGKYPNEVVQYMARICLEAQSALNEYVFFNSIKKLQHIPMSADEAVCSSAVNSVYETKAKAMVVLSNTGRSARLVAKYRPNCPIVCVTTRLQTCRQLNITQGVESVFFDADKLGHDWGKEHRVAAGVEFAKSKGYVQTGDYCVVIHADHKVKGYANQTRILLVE
3',5'-cyclic-AMP phosphodiesterase 4B (Homo sapiens), sequence (Q07343 whole entry, looked up): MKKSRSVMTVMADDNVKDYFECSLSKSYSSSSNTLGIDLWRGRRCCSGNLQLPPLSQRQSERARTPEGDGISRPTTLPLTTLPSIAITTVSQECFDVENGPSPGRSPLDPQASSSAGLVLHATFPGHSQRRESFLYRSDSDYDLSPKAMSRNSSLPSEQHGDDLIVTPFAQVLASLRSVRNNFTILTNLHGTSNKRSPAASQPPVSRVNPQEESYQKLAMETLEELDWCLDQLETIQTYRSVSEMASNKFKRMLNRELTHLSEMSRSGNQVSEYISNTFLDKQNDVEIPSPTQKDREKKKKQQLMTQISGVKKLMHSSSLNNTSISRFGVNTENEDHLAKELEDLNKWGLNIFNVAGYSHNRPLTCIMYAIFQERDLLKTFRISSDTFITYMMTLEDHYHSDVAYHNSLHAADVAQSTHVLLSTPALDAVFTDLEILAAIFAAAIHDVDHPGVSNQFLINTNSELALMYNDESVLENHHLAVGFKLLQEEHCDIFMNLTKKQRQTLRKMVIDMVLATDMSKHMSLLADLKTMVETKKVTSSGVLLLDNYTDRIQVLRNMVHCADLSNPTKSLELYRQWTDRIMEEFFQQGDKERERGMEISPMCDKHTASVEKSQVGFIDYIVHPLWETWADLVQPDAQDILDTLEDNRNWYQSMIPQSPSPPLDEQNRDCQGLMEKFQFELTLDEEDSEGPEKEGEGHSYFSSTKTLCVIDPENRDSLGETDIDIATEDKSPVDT
Guanine nucleotide-binding protein G(i) subunit alpha-1 (Homo sapiens), sequence (P63096 whole entry, looked up): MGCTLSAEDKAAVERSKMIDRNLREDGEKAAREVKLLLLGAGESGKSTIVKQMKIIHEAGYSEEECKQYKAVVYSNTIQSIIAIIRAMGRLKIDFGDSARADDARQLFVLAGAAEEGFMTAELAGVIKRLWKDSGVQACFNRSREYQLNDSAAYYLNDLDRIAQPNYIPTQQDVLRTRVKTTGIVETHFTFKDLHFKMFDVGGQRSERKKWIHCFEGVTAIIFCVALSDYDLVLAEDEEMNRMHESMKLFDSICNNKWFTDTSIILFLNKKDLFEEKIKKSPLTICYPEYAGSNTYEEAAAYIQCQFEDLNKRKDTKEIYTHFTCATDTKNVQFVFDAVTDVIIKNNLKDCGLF
Muscarinic acetylcholine receptor M1 (Rattus norvegicus), sequence (P08482 whole entry, looked up): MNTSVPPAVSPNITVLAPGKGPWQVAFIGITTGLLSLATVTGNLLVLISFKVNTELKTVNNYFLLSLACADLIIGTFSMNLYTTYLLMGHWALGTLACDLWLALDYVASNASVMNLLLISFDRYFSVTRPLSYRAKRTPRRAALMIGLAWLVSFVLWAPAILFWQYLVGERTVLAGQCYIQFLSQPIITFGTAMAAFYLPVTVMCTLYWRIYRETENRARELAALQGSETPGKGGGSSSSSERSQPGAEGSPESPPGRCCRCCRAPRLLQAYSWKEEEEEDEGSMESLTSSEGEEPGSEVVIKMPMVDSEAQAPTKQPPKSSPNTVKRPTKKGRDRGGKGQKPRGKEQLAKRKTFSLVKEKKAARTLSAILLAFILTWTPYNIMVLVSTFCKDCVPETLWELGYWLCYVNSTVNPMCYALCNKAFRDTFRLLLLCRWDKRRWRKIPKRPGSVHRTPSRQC
Pyruvate kinase PKM (Homo sapiens), sequence (P14618 whole entry, looked up): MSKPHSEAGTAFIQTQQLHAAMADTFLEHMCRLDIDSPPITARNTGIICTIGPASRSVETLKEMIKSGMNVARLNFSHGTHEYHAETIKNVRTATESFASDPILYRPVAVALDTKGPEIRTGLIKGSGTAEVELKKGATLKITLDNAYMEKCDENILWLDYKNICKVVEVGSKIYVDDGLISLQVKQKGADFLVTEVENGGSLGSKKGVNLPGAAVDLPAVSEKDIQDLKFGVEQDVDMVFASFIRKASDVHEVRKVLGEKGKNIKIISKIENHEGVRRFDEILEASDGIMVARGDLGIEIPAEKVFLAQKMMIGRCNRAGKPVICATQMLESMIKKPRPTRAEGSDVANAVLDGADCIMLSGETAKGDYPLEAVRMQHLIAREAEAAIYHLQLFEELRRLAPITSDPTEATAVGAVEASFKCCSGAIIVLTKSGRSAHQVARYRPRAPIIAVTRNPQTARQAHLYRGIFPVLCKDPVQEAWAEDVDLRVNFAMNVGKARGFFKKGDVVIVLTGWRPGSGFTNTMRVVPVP

COc1ccc(/C(O)=C2\C(=O)C(=O)N(CCN(C)C)C2c2cccc(OC)c2OC)cc1Cl (stereo unspecified)
inactive: activity change, negative = inhibition [1] -2.56% | activity change, negative = inhibition [2] 11.9% | activity, negative = inhibition [3] 8.3% | Potency [4] > 20.6 µM

OC(CCCN1CCC(O)(c2ccc(Cl)cc2)CC1)c1ccc(F)cc1 (stereo unspecified)
inactive: activity change, negative = inhibition [1] -2.74% | activity change, negative = inhibition [2] -27.5% | activity, negative = inhibition [3] 4.61% | Potency [4] > 20.6 µM

COCCOC(=O)C1=C(C)NC(SCC(=O)NC(C)(C)C)=C(C#N)C1c1ccco1 (stereo unspecified)
inactive: activity change, negative = inhibition [1] -20.5% | activity change, negative = inhibition [2] 12.6% | activity, negative = inhibition [3] -8.48% | Potency [4] > 20.6 µM

CC(=O)c1c(C(C)=O)c(C)n(NC(=O)c2ccncc2)c1C
inactive: activity change, negative = inhibition [1] 2.53% | activity change, negative = inhibition [2] 3.09% | activity, negative = inhibition [3] 17% | Potency [4] > 20.6 µM

CCOC(=O)C1=C(N)N2C(=O)CSC2=C(C(=O)OC)C1
inactive: activity change, negative = inhibition [1] -12.4% | activity change, negative = inhibition [2] 12.5% | activity, negative = inhibition [3] -25.6% | Potency [4] > 20.6 µM

CCOC(=O)c1[nH]c2ccc(OC)cc2c1C
inactive: activity change, negative = inhibition [1] -0.35% | activity change, negative = inhibition [2] -6.84% | activity, negative = inhibition [3] 6% | Potency [4] > 20.6 µM

COc1cc(C2CC(C(F)(F)F)n3ncc(C(=O)O)c3N2)cc(OC)c1OC (stereo unspecified)
inactive: activity change, negative = inhibition [1] 6.2% | activity change, negative = inhibition [2] -3.76% | activity, negative = inhibition [3] 7.46% | Potency [4] > 20.6 µM

CC1=C(c2ccc(Cl)cc2)[N+](=O)C(C)(C)N1[O-]
inactive: activity change, negative = inhibition [1] 8.72% | activity change, negative = inhibition [2] 13.4% | activity, negative = inhibition [3] -0.945% | Potency [4] > 20.6 µM

Cc1c(C=NCCOCc2ccccc2)cnn1C
inactive: activity change, negative = inhibition [1] -2.81% | activity change, negative = inhibition [2] -4.41% | activity, negative = inhibition [3] 12.4% | Potency [4] > 20.6 µM

COc1ccccc1-c1c(C)oc2c(CN3CCN(C)CC3)c(O)ccc2c1=O
inactive: activity change, negative = inhibition [1] 1.13% | activity change, negative = inhibition [2] 5.13% | activity, negative = inhibition [3] 4.08% | Potency [4] > 20.6 µM

N/C(=N\c1nc2ccccc2o1)NC(=O)c1ccccc1NC(=O)c1ccccc1
inactive: activity change, negative = inhibition [1] 14.1% | activity change, negative = inhibition [2] -14.2% | activity, negative = inhibition [3] -27.8% | Potency [4] > 20.6 µM

Cc1c2c([n+]3n1CCC3)CC(C)(C)CC2=O
inactive: activity change, negative = inhibition [1] 8.99% | activity change, negative = inhibition [2] -9.27% | activity, negative = inhibition [3] 11.2% | Potency [4] > 20.6 µM

CN=C1c2cc3c(Br)c(OC)ccc3n2CCN1C
inactive: activity change, negative = inhibition [1] 4.49% | activity change, negative = inhibition [2] -7.64% | activity, negative = inhibition [3] 6.11% | Potency [4] > 20.6 µM

COC(=O)C(NC(C)=O)(Nc1ccccn1)C(F)(F)F (stereo unspecified)
inactive: activity change, negative = inhibition [1] -1.38% | activity change, negative = inhibition [2] 5.18% | activity, negative = inhibition [3] 0.0282% | Potency [4] > 20.6 µM

CCN(CC)CCCN1C(=O)C(O)=C(C(=O)c2ccc(C)o2)C1c1ccc(C)o1 (stereo unspecified)
inactive: activity change, negative = inhibition [1] 5.4% | activity change, negative = inhibition [2] -12.9% | activity, negative = inhibition [3] 9.39% | Potency [4] > 20.6 µM

CC(C)(C#N)C(C)(C)c1nn[nH]n1
inactive: activity change, negative = inhibition [1] 6.02% | activity change, negative = inhibition [2] 0.881% | activity, negative = inhibition [3] 8.72% | Potency [4] > 20.6 µM

Cc1cc(OCCN2CCOCC2)nc2ccccc12
inactive: activity change, negative = inhibition [1] -9.97% | activity change, negative = inhibition [2] 23.5% | activity, negative = inhibition [3] 1.79% | Potency [4] > 20.6 µM

CC1(C)Cc2c(oc3ncn4ncnc4c23)CO1
inactive: activity change, negative = inhibition [1] -9.2% | activity change, negative = inhibition [2] -1.16% | activity, negative = inhibition [3] 7.25% | Potency [4] > 20.6 µM

CCN(CC)CCN1C(=O)C(=O)/C(=C(/O)c2c(C)[nH]c(C(=O)OC)c2C)C1c1cccc(OC)c1 (stereo unspecified)
inactive: activity change, negative = inhibition [1] 1.88% | activity change, negative = inhibition [2] 3.77% | activity, negative = inhibition [3] 5.49% | Potency [4] > 20.6 µM

CCC(NC(=O)Nc1cc(OC)c(OC)c(OC)c1)(C(F)(F)F)C(F)(F)F
inactive: activity change, negative = inhibition [1] -13.9% | activity change, negative = inhibition [2] 14.9% | activity, negative = inhibition [3] -1.91% | Potency [4] > 20.6 µM

O=C(CCC1CCCC1)N1CCC(N2CCN(c3ccccc3)CC2)CC1
inactive: activity change, negative = inhibition [1] -5.6% | activity change, negative = inhibition [2] -29.5% | activity, negative = inhibition [3] 9.85% | Potency [4] > 20.6 µM

CCOC(=O)CNS(=O)(=O)c1cc(-c2n[nH]c(=O)c3ccccc23)ccc1C
inactive: activity change, negative = inhibition [1] -5.55% | activity change, negative = inhibition [2] 5.83% | activity, negative = inhibition [3] -10.1% | Potency [4] > 20.6 µM

CCCOc1cccc(C2C(C(=O)c3ccc(C)o3)=C(O)C(=O)N2CCCN(C)C)c1 (stereo unspecified)
inactive: activity change, negative = inhibition [1] -10.8% | activity change, negative = inhibition [2] 10.1% | activity, negative = inhibition [3] 5.19% | Potency [4] > 20.6 µM

O=C(OCCCN1CCCC1)C1(c2ccccc2)CCCC1
active: activity change, negative = inhibition [2] -82.8%
inactive: activity change, negative = inhibition [1] 14.4% | activity, negative = inhibition [3] 13.7% | Potency [4] > 20.6 µM

COC(=O)C(NC(C)=O)(Nc1ccc(Br)cc1)C(=O)OC
inactive: activity change, negative = inhibition [1] 8.16% | activity change, negative = inhibition [2] -1.04% | activity, negative = inhibition [3] 8.85% | Potency [4] > 20.6 µM

CCOC(=O)c1c(C(F)(F)C(F)(F)C(F)(F)C(F)(F)F)n[nH]c1C
inactive: activity change, negative = inhibition [1] 4.08% | activity change, negative = inhibition [2] -9.51% | activity, negative = inhibition [3] -8.59% | Potency [4] > 20.6 µM

CC(=O)OC12CC3CC(C1)C(=NO)C(C3)C2
inactive: activity change, negative = inhibition [1] 9.34% | activity change, negative = inhibition [2] 1.23% | activity, negative = inhibition [3] 13.8% | Potency [4] > 20.6 µM

COc1ccc(C(=O)/C=C/Nc2cccc(C)n2)cc1OC
inactive: activity change, negative = inhibition [1] -16.3% | activity change, negative = inhibition [2] 22.7% | activity, negative = inhibition [3] 0.139% | Potency [4] > 20.6 µM

CCNC(=O)[C@@H]1O[C@@H](n2cnc3c(N)nc(NCCc4ccc(CCC(=O)O)cc4)nc32)[C@H](O)[C@@H]1O
inactive: activity change, negative = inhibition [1] -2.01% [at 38 µM] | activity change, negative = inhibition [2] 4.74% [at 38 µM] | activity, negative = inhibition [3] 22.6% [at 38 µM] | Potency [4] > 46 µM | Potency [5] > 46 µM | Potency [6] | outcome [7] | Potency [8] | Potency [9] | Potency [10] | Potency [11] | outcome [12] | outcome [13] | outcome [14]
